Laboratory results reported in PubChem BioAssay AID1159580 (chemical genetic matrix, 2015).
Several values for one entry are separate records, joined by “and”; a condition that tells them apart may be missing. Equal entries are not always repeated. Out of some 5,500 compounds screened, about 2,000 (36%) were called active. Not shown: some 18% with an inconclusive outcome. No stated cut-off is given here; in the data, active means normalized growth mostly below about 0.91 (no sharp cut-off); inconclusive means no clear call, values can overlap the other calls; inactive means mostly above about 0.92. The list shows a part of the results.

Assay: chemical genetic growth profiling, strain panel (AID 1159580);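 further: tested at 20 µM; growth read once vehicle control cultures reached saturation at 30 °C; 1 = growth at the plate median or of vehicle wells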
Settings: S. cerevisiae deletion strains, growth OD
[1] = locus YAL040C, strain CLN3, stronger effect = lower value
[2] = locus YDR150W, strain NUM1, stronger effect = lower value
[3] = locus YER002W, strain NOP16, stronger effect = lower value
[4] = locus YGR078C, strain PAC10, stronger effect = lower value
[5] = locus YGR229C, strain SMI1, stronger effect = lower value
[6] = locus YNL175C, strain NOP13, stronger effect = lower value
[7] = locus YNL197C, strain WHI3, stronger effect = lower value
[8] = locus YNL224C, strain SQS1, stronger effect = lower value
[9] = locus YOR083W, strain WHI5 (second series), stronger effect = lower value
[10] = locus YCL061C, strain MRC1 (second series), stronger effect = lower value
[11] = locus YDR363W, strain ESC2, stronger effect = lower value
[12] = locus YMR307W, strain GAS1, stronger effect = lower value
[13] = locus YNL153C, strain GIM3, stronger effect = lower value
[14] = locus YPL055C, strain LGE1, stronger effect = lower value
[15] = locus YNL322C, strain KRE1, stronger effect = lower value

Measured: normalized growth

CC(Cc1ccc(OCC(=O)O)cc1)NCC(O)c1cccc(Cl)c1 (configuration not stated)
inactive: [1] 0.97 | [3] 1.01 | [4] 1.01 | [5] 1.02 | locus YNL128W, strain TEP1, stronger effect = lower value 1.02 | [6] 0.984 | [7] 0.979 | [8] 0.99 | [9] 0.977
active: [2] 0.182

CN(C(=O)Cc1ccc(Cl)c(Cl)c1)C(CN1CCCC1)c1cccc(OCC(=O)O)c1 (configuration not stated)
inactive: [1] 0.998 | [10] 0.995 | [2] 1 | [11] 0.961 | [3] 0.992 | [12] 0.989 | [13] 1.01 | [6] 0.995 | [7] 0.997 | [8] 0.99 | [9] 0.999 | [14] 1.01

C[C@H](Cc1ccc2c(c1)OC(C(=O)O)(C(=O)O)O2)NC[C@H](O)c1cccc(Cl)c1
inactive: [1] 1.02 | [10] 1.01 | [11] 0.998 | [3] 0.992 | [4] 1.01 | [5] 1.01 | [12] 1.02 | [13] 0.967 | [6] 1 | [7] 0.987 | [8] 1 | [15] 1 | [9] 0.985

CO[C@@H]1[C@@H](O[C@@H]2O[C@H](C)[C@@H](O[C@H]3C[C@@](C)(O)[C@H](O)[C@H](C)O3)[C@H](N(C)C)[C@H]2O)[C@@H](CC=O)C[C@@H](C)[C@@H](O[C@H]2CC[C@H](N(C)C)[C@@H](C)O2)/C=C/C=C/C[C@H](C)OC(=O)C[C@H]1O
inactive: locus YAL021C, strain ccr4, stronger effect = lower value 1.02 | locus YAL026C, strain drs2, stronger effect = lower value 1.01 | locus YAL030W, strain snc1, stronger effect = lower value 0.997 | locus YBL061C, strain skt5, stronger effect = lower value 1.02 | locus YBR009C, strain hhf1, stronger effect = lower value 1.01 | locus YBR021W, strain FUR4, stronger effect = lower value 1.03 | locus YBR023C, strain chs3, stronger effect = lower value 1.01 | locus YBR171W, strain sec66, stronger effect = lower value 1.02 | locus YBR229C, strain ROT2, stronger effect = lower value 1.02 | locus YBR231C, strain swc5, stronger effect = lower value 1.02 | locus YBR279W, strain paf1, stronger effect = lower value 1.03 | locus YCL011C, strain gbp2, stronger effect = lower value 1.01 | locus YCL016C, strain dcc1, stronger effect = lower value 1.01 | locus YCL029C, strain bik1, stronger effect = lower value 1 | locus YCL061C, strain MRC1, stronger effect = lower value 1.01 | locus YCL069W, strain vba3, stronger effect = lower value 1.01 | locus YCR088W, strain abp1, stronger effect = lower value 1.02 | locus YDL005C, strain med2, stronger effect = lower value 1.01 | locus YDL035C, strain GPR1, stronger effect = lower value 1 | locus YDL040C, strain nat1, stronger effect = lower value 1.02 | locus YDL074C, strain BRE1, stronger effect = lower value 1.04 | locus YDL101C, strain DUN1, stronger effect = lower value 1.01 | locus YDL185W, strain tfp1, stronger effect = lower value 0.976 | locus YDL192W, strain arf1, stronger effect = lower value 0.998 | locus YDR001C, strain nth1, stronger effect = lower value 1.01 | locus YDR069C, strain doa4, stronger effect = lower value 1 | locus YDR101C, strain arx1, stronger effect = lower value 1.02 | locus YDR137W, strain rgp1, stronger effect = lower value 1.02 | [2] 1.02 | locus YDR159W, strain sac3, stronger effect = lower value 1.01 | locus YDR162C, strain NBP2, stronger effect = lower value 1.01 | locus YDR195W, strain ref2 1 | locus YDR297W, strain sur2, stronger effect = lower value 1.01 | locus YDR318W, strain mcm21, stronger effect = lower value 0.996 | locus YDR334W, strain swr1, stronger effect = lower value 1.03 | locus YDR335W, strain msn5, stronger effect = lower value 1.01 | locus YDR388W, stronger effect = lower value 1 | locus YDR392W, strain spt3, stronger effect = lower value 1.02 | locus YDR502C, strain sam2, stronger effect = lower value 0.989 | locus YEL003W, strain gim4, stronger effect = lower value 1.01 | locus YEL037C, strain rad23, stronger effect = lower value 1.01 | locus YEL061C, strain CIN8 (second series), stronger effect = lower value 1.01 | locus YEL061C, strain CIN8, stronger effect = lower value 1.01 | locus YER015W, strain faa2, stronger effect = lower value 1 | locus YER016W, strain bim1, stronger effect = lower value 1.01 | locus YER110C, stronger effect = lower value 0.967 | locus YER111C, strain swi4, stronger effect = lower value 1.01 | locus YER155C, strain BEM2 (second series), stronger effect = lower value 1.02 | locus YER155C, strain BEM2, stronger effect = lower value 1.01 | locus YER167W, strain BCK2, stronger effect = lower value 1.02 | locus YFR010W, strain ubp6, stronger effect = lower value 1.02 | locus YGL078C, strain dbp3, stronger effect = lower value 0.982 | locus YGL086W, strain mad1, stronger effect = lower value 0.994 | locus YGL167C, strain pmr1, stronger effect = lower value 1.01 | locus YGL173C, strain kem1, stronger effect = lower value 1.01 | locus YGL227W, strain vid30, stronger effect = lower value 1.02 | locus YGL240W, strain doc1, stronger effect = lower value 0.999 | locus YGL248W, strain PDE1, stronger effect = lower value 1.02 | locus YGL253W, strain hxk2, stronger effect = lower value 1.01 | [4] 1.01 | locus YGR135W, strain pre9, stronger effect = lower value 0.955 | [5] 1.03 | locus YGR252W, strain gcn5, stronger effect = lower value 0.95 | locus YHR013C, strain ard1, stronger effect = lower value 1.03 | locus YHR027C, strain rpn1, stronger effect = lower value 1.01 | locus YHR030C, strain SLT2, stronger effect = lower value 1.02 and 0.972 | locus YHR079C, strain IRE1 (second series), stronger effect = lower value 1 | locus YHR079C, strain IRE1, stronger effect = lower value 0.961 | locus YHR094C, strain hxt1, stronger effect = lower value 1 | locus YHR129C, strain ARP1, stronger effect = lower value 1.02 | locus YHR142W, strain chs7, stronger effect = lower value 1 | locus YHR200W, strain rpn10, stronger effect = lower value 0.984 | locus YIL066C, strain RNR3, stronger effect = lower value 1.03 | locus YIL073C, strain SPO22, stronger effect = lower value 0.928 | locus YIL125W, strain kgd1, stronger effect = lower value 0.997 | locus YIR030C, strain dcg1, stronger effect = lower value 1 | locus YJL092W, strain hpr5, stronger effect = lower value 1.01 | locus YJL095W, strain BCK1 (second series), stronger effect = lower value 1.01 | locus YJL095W, strain BCK1, stronger effect = lower value 1.01 and 0.969 | locus YJL115W, strain asf1, stronger effect = lower value 1.02 | locus YJL129C, strain trk1, stronger effect = lower value 1 | locus YJL134W, strain LCB3, stronger effect = lower value 1.01 | locus YJL154C, strain vps35, stronger effect = lower value 1.02 | locus YJL164C, strain tpk1, stronger effect = lower value 1 | locus YJL166W, strain qcr8, stronger effect = lower value 1.02 | locus YJL168C, strain set2, stronger effect = lower value 0.979 | locus YJL187C, strain SWE1 (second series), stronger effect = lower value 1.02 | locus YJL187C, strain SWE1, stronger effect = lower value 1.01 | locus YJR043C, strain POL32, stronger effect = lower value 1 | locus YJR066W, strain TOR1, stronger effect = lower value 0.922 | locus YJR075W, strain HOC1, stronger effect = lower value 0.991 | locus YKL009W, strain mrt4, stronger effect = lower value 0.969 | locus YKL068W, stronger effect = lower value 1.02 | locus YKL085W, strain MDH1 (second series), stronger effect = lower value 1.01 | locus YKL085W, strain MDH1, stronger effect = lower value 1.01 | locus YKL160W, strain elf1, stronger effect = lower value 1.02 | locus YKR001C, strain vps1, stronger effect = lower value 0.982 | locus YKR026C, strain gcn3, stronger effect = lower value 1.02 | locus YKR091W, strain srl3, stronger effect = lower value 1.01 | locus YLL001W, strain dnm1, stronger effect = lower value 1.01 | locus YLL026W, stronger effect = lower value 1.01 | locus YLL041C, strain sdh2, stronger effect = lower value 1.01 | locus YLR027C, strain aat2, stronger effect = lower value 1.01 | locus YLR039C, strain RIC1, stronger effect = lower value 0.943 | locus YLR058C, strain SHM2, stronger effect = lower value 1.02 | locus YLR102C, strain apc9, stronger effect = lower value 0.997 | locus YLR113W, strain HOG1, stronger effect = lower value 0.965 | locus YLR221C, strain rsa3, stronger effect = lower value 1 | locus YLR258W, strain gsy2, stronger effect = lower value 1.01 | locus YLR262C, strain YPT6 (second series), stronger effect = lower value 1.02 | locus YLR262C, strain YPT6, stronger effect = lower value 0.989 | locus YLR268W, strain sec22, stronger effect = lower value 0.996 | locus YLR320W, strain mms22, stronger effect = lower value 1.02 | locus YLR330W, strain CHS5, stronger effect = lower value 1.01 | locus YLR342W, strain FKS1 (second series), stronger effect = lower value 0.999 | locus YLR342W, strain FKS1, stronger effect = lower value 1.02 | locus YLR357W, strain rsc2, stronger effect = lower value 1.02 | locus YLR370C, strain arc18, stronger effect = lower value 1.01 | locus YLR371W, strain rom2, stronger effect = lower value 1 | locus YLR384C, strain iki3, stronger effect = lower value 1.03 | locus YLR418C, strain cdc73, stronger effect = lower value 0.967 | locus YML016C, strain PPZ1, stronger effect = lower value 1.01 | locus YML032C, strain rad52, stronger effect = lower value 0.955 | locus YML120C, strain ndi1, stronger effect = lower value 1.01 | locus YML124C, strain tub3, stronger effect = lower value 1 | locus YMR058W, strain fet3, stronger effect = lower value 1.02 | locus YMR078C, strain ctf18, stronger effect = lower value 0.993 | locus YMR125W, strain sto1, stronger effect = lower value 1.01 | locus YMR129W, stronger effect = lower value 1.02 | locus YMR205C, strain PFK2, stronger effect = lower value 1.03 | locus YMR223W, strain ubp8, stronger effect = lower value 0.975 | locus YMR231W, strain pep5, stronger effect = lower value 1 | locus YMR263W, strain SAP30, stronger effect = lower value 1.01 | [12] 0.959 | locus YNL067W, strain RPL9B, stronger effect = lower value 1.01 | locus YNL071W, strain lat1, stronger effect = lower value 1 | [13] 1.01 | locus YNL183C, strain NPR1, stronger effect = lower value 0.921 | locus YNL209W, strain ssb2, stronger effect = lower value 1.02 | locus YNL233W, strain BNI4, stronger effect = lower value 1 | locus YNL248C, strain rpa49, stronger effect = lower value 1.01 | locus YNL250W, strain rad50, stronger effect = lower value 0.989 | locus YNL271C, strain bni1, stronger effect = lower value 1 | locus YNL298W, strain CLA4, stronger effect = lower value 0.997 | locus YNL307C, strain MCK1, stronger effect = lower value 0.993 | locus YNL322C, strain KRE1 (second series), stronger effect = lower value 1.01 | [15] 1.02 | locus YNR049C, strain mso1, stronger effect = lower value 1.02 | locus YNR052C, strain pop2, stronger effect = lower value 0.996 | locus YOL012C, strain htz1 0.441 | locus YOL147C, strain pex11, stronger effect = lower value 0.991 | locus YOR001W, strain rrp6, stronger effect = lower value 0.998 | locus YOR061W, strain CKA2, stronger effect = lower value 1.01 | locus YOR069W, strain VPS5, stronger effect = lower value 1.01 | locus YOR070C, strain gyp1, stronger effect = lower value 1.01 | locus YOR080W, strain dia2, stronger effect = lower value 1.01 | locus YOR083W, strain WHI5, stronger effect = lower value 1.02 | locus YOR106W, strain vam3, stronger effect = lower value 1.03 | locus YOR136W, strain idh2, stronger effect = lower value 1 | locus YOR144C, strain elg1, stronger effect = lower value 0.992 | locus YOR184W, strain ser1, stronger effect = lower value 0.967 | locus YOR231W, strain MKK1, stronger effect = lower value 0.973 | locus YOR265W, strain rbl2, stronger effect = lower value 1.01 | locus YOR270C, strain vph1, stronger effect = lower value 0.997 | locus YOR290C, strain snf2, stronger effect = lower value 1 | locus YOR316C, strain cot1, stronger effect = lower value 1.01 | locus YPL051W, strain arl3, stronger effect = lower value 1.01 | [14] 1.03 | locus YPL078C, strain atp4, stronger effect = lower value 1.01 | locus YPL106C, strain sse1, stronger effect = lower value 1.04 | locus YPL240C, strain hsp82, stronger effect = lower value 1.01 | locus YPL256C, strain CLN2, stronger effect = lower value 1 | locus YPR119W, strain clb2, stronger effect = lower value 0.994 | locus YPR141C, strain kar3, stronger effect = lower value 1.02 | locus YPR163C, strain tif3, stronger effect = lower value 1.01 | locus YPR167C, strain met16, stronger effect = lower value 1 | strain wtn01, stronger effect = lower value 0.989
